gsp ag: gsp mutant agonism; Potency, µM (series often up to 76.9 µM), for inactives: at the top dose activation (cAMP increase), usual class: activators; gsp mutant cells, cAMP HTRF, 30 min; 340,000 tested, 0.13% active; active = well fitted activation curve with a large enough effect; inconclusive = small, poorly fitted or top-dose-only effect, or another doubt; inactive = no such curve, though single readings can be large or run the other way; cell line not stated here;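 note: phosphodiesterase inhibitor Ro 20-1724 added with compounds to block cAMP breakdown; potency is the fitted concentration of half-maximal effect; nearly all actives have a fitted effect of over 60% in size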
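Cells stably selected in G418 were plated at 2000/well, grown 16-24 hr, then given compounds in DMSO with the PDE inhibitor […] (300 uM solution added) for 30 min at 37C; cAMP was read by HTRF.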
RXFP1 agonist: agonists of human relaxin receptor RXFP1; Potency, µM (doses to about 57.5 µM), inactives show at the highest dose activation, usual class: activators; AID 2676; Q9HBX9; 370,000 tested, 0.3% active; HEK293T-RXFP1 cAMP TR-FRET, 30 min; response scale: percent of porcine relaxin response, buffer zero; active = well fitted activation curve with a large enough effect; inconclusive = small, poorly fitted or top-dose-only effect; note: potency is the fitted concentration of half-maximal effect; % is set by controls: 0 for no effect and ±100 for the full control effect; nearly all actives have a fitted effect of over 60% in size
Target sequence (Q9HBX9 whole entry, looked up): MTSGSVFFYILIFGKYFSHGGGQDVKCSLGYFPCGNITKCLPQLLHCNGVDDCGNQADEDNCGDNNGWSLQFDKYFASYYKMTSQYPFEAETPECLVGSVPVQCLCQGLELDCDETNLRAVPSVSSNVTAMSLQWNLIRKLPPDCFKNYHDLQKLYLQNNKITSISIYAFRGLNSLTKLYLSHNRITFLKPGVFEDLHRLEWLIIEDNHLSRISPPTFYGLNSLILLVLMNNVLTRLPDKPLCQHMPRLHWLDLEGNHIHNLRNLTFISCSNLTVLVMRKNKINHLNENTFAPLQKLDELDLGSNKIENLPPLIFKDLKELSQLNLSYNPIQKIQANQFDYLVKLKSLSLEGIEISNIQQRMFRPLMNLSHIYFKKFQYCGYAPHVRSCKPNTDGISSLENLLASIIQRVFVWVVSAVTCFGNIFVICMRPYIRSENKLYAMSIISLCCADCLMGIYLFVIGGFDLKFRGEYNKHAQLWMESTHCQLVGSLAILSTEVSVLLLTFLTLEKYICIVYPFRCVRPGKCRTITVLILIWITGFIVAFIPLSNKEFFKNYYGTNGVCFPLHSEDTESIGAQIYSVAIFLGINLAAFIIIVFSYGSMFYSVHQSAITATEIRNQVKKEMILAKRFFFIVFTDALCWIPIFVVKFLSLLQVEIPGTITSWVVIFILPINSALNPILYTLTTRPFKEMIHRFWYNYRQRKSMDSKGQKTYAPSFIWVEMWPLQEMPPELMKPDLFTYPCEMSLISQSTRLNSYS
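HEK293T cells stably expressing RXFP1 were pretreated with the PDE4 inhibitor Ro 20174, exposed to compounds for 30 min at 37C, lysed, and cAMP was read by TR-FRET. Data normalized to buffer (basal) and 29 nM porcine relaxin (100%).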
RXFP1 antagonist: RXFP1 (human) relaxin receptor antagonism; HEK293-RXFP1, relaxin-stimulated cAMP HTRF, 30 min; stronger effect = lower value; 350,000 tested, 0.59% active; Q9HBX9; activity change, negative = inhibition, % at 57.5 µM;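 active = activity change of -60% or lower, but not beyond a set lower limit; inconclusive = change between -60% and -40%, or beyond the set limit; inactive = change above -40%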; note: % is set by controls: 0 for no effect and ±100 for the full control effect
gsp antagonist: antagonizes gsp, the McCune-Albright syndrome mutation | Potency, µM (top dose mostly 76.9 µM), inactives show at the highest dose activity change, negative = inhibition, hits mostly inhibitors | AID 624288 | gsp-mutant cells, cAMP HTRF, 30 min | 340,000 tested, 0.4% active; calls by dose curve; cell line not stated here;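 note: intracellular cAMP measured with PDE inhibitor Ro 20-1724 present during compound exposure; potency is the fitted concentration of half-maximal effect; % is set by controls: 0 for no effect and ±100 for the full control effect; nearly all actives have a fitted effect of over 65% in size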
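Measurement of cellular cAMP by homogeneous time-resolved fluorescence following a 30 min compound exposure at 37C. The PDE inhibitor […] was present throughout; the assay buffer was DPBS with 0.05% BSA and 0.005% Tween 20.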
pAkt inh: inhibitors of Akt phosphorylation. Neuro2A IGF-stimulated pAkt S473 HTRF, 20 min; stronger effect = lower value. activity change, % for hits at 50 µM. 360,000 tested, 0.32% active; in the data active = activity change below about -80%; inconclusive = mostly about -51% to -80%; note: % is set by controls: 0 for no effect and ±100 for the full control effect
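Single-point screen (50 µM final compound) in Neuro2A cells stimulated 20 min with 6 nM IGF at 37 deg C. After lysis, Ser473-phosphorylated Akt read by HTRF (ex 330 nm, em 615/665 nm) as the 665/615 ratio.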
An asterisk follows results filed as active; i = inactive; ? = inconclusive; / = no result shown; [ ] = remark or other dose. This is a sample that favours compounds with a hit; in the whole collection about 1.2% have one here.

SMILES | gsp ag | RXFP1 agonist | RXFP1 antagonist | gsp antagonist | pAkt inh
CCOC(=O)C1CCN(c2ncnc3nc[nH]c23)CC1 | -34.8% | 3.6% | / | -4.1% | i
COc1ccccc1Nc1c2c(nc3ccc(NC(=O)c4ccccc4F)cc13)CCCC2 | / | 2.3% | -66.1* | / | /
COc1ccc(/C=N/NC(=O)c2cccc(Br)c2)cc1Cn1cc(Cl)cn1 | -3.0% | -0.2% | -9.2 | -9.9% | -103.1%*
COCCCNC(=O)c1ccc(OC)c(OC2CCN(C(C)C)CC2)c1 | 20.1% | 1.9% | 1.1 | 50.1µM* | i
Cc1ccc(-c2noc(C3CCCN(C(=O)c4ccccc4Br)C3)n2)cc1 (stereo unspecified) | -13.8% | -0.1% | 5.9 | 44.7µM* | i
Oc1ccc(CNCc2ccc3c(c2)OCO3)c2cccnc12 | / | -1.8% | / | / | /
COc1cccc(NC(=O)CN(C)C(=O)c2cc(-c3ccccc3)nc3ccccc23)c1 | 3.6% | -0.4% | -34.2 | ? | i
CC(=O)Nc1ccc(NC(=O)CSc2nnc3ccc(-c4ccccn4)nn23)cc1 | 10.9%[15.4 µM] | 3.7% | -106.3* | 0.3% | i
CCCCCn1c(=N)n(CC(O)COc2cccc(C)c2)c2ccccc21 (stereo unspecified) | / | 0.2% | ? | / | /
OC(COC(c1ccc(F)cc1)c1ccc(F)cc1)CN1CCc2ccccc2C1 (stereo unspecified) | -56.1% | -3.0% | -62.2* | 3.8% | i
CCOC(=O)c1[nH]c2ccc(OC)cc2c1NS(=O)(=O)c1ccc(Cl)s1 | -2.7%[15.4 µM] | -0.3% | -3.4 | -22.0% | i
O=C(O)CSc1nnc(CNc2ccc(Cl)cc2)n1Cc1ccccc1 | -15.4% | -0.7% | 0.0 | -30.1% | -112.8%*
CN(C)Cc1nc2c(c(=O)[nH]1)C1(CCCCC1)Cc1ccccc1-2 | 17.6% | 1.7% | -61.9* | 5.7% | i
COc1ccc(C(NC(=O)c2cc(OC)ccc2OC)c2ccccc2)cc1 (stereo unspecified) | -2.4% | -0.8% | -3.5 | -12.6% | i
Cc1ccccc1OCc1nnc(SCC(=O)Nc2ccc3c(c2)oc2ccccc23)n1C | -8.1% | -2.8% | -3.6 | 2.7% | -99.7%*
CCCn1nc([N+](=O)[O-])c(C(C#N)c2nc3ccccc3o2)c(Cl)c1=O (stereo unspecified) | -43.1% | -2.4% | -16.5 | ? | i
COc1ccc(-c2nc(CN3CCN(c4ncnc5ccccc45)CC3)c(C)o2)c(OC)c1 | -18.8% | 1.5% | -14.4 | 31.6µM* | i
Cc1ccc(S(=O)(=O)NC2=NCN(CCOC(=O)c3ccccc3)CN2)cc1 | -47.6% | 1.1% | 4.2 | 3.0% | i
O=C(NCc1nc2ccccc2n1Cc1ccccc1Cl)c1ccccc1 | / | -0.7% | -0.4 | / | /
CCOCCOC(=O)/C=C/c1ccc(OC)cc1 | / | / | 32.4 | / | /
O=C1c2ccsc2SCCN1Cc1ccc(Cl)cc1 | -17.9% | 2.3% | 2.3 | -5.8%[15.4 µM] | -123.6%*
Nc1ncnc2c1ncn2[C@@H]1O[C@H](COP(=O)(O)O)[C@@H](O)[C@H]1O | / | ? | 16.0 | 2.5% | i
O=C(OCC(COC(=O)c1cccnc1)(COC(=O)c1cccnc1)COC(=O)c1cccnc1)c1cccnc1 | / | / | 2.9 | / | /
NC(=O)c1nsc(C(=O)N(c2ccc(Cl)cc2)C(C(=O)NCC2CCCO2)c2cccs2)c1N (stereo unspecified) | -16.3% | 1.8% | -62.3* | ? | i
C=CCN(c1ccccc1)S(=O)(=O)c1ccc2c(c1)oc(=O)n2C | -112.3% | 1.1% | -76.8* | 2.1% | i
SMILES | gsp ag | RXFP1 agonist | RXFP1 antagonist | gsp antagonist | pAkt inh
COCCCNC(=S)N(CCCN(C)C)Cc1cc2cc3c(cc2[nH]c1=O)OCCO3 | 13.4% | 2.1% | -1.9 | -5.1% | i
CCCCC(=O)N1CCCC(c2nc3c(nnn3Cc3cc(C)ccc3C)c(=O)[nH]2)C1 (stereo unspecified) | 25.0% | 0.1% | -5.4 | -6.8% | -117.5%*
COc1ccc(N=C2NC(=O)/C(=C\C=C\c3ccco3)S2)cc1 | 8.5%[15.4 µM] | 4.6% | ? | ? | i
CCOc1ccc(NC(=O)N2CC3CCCN3c3ccccc32)cc1 (stereo unspecified) | / | 1.7% | -60.8* | / | /
Nc1nc(Nc2ccccc2F)sc1C(=O)c1ccc(Cl)cc1 | / | 4.5% | -32.0 | / | /
COC(=O)c1c(-c2cccs2)csc1NC(=O)COc1c(C)ccc(C)c1C | / | 0.1% | -20.0 | / | /
O=C(CSc1ncnc2c1oc1ccccc12)c1cccs1 | ? | 22.4µM* | 1.2 | -2.4% | ?
CN(C(=O)Cn1c(=O)n(Cc2ccc(C(=O)NCc3ccc4c(c3)OCO4)cc2)c(=O)c2ccccc21)c1ccccc1 | / | 2.7% | / | / | /
COc1ccc(C2C3=C(CC(C)(C)CC3=O)Nc3c2c(=O)[nH]c(=O)n3Cc2ccccc2)cc1OC (stereo unspecified) | 0.1% | 0.3% | 8.6 | -17.0% | i
COc1ccc2c(c1)c1c(c(=O)n(-c3ccc(C)cc3)c(=O)n1CC(=O)N1CCCC1)n2C | / | 4.4% | 2.6 | / | /
Cc1ccc(C)c(N(C(=O)c2snc(C(N)=O)c2N)C(C(=O)NCC2CCCO2)c2ccc(C)o2)c1 (stereo unspecified) | -5.9%[15.4 µM] | 0.7% | -86.9* | -15.0% | i
COc1ccc(C2C(C(=O)c3ccco3)=C(O)C(=O)N2c2nnc(C)s2)cc1 (stereo unspecified) | 41.7%[15.4 µM] | ? | 4.0 | -9.8% | i
Cc1nc2c(C(=O)NCc3ccccc3)c[nH]n2c(=O)c1Cc1ccccc1Cl | / | 0.9% | -60.4* | / | /
COc1ccc(OCC(=O)N2CCN(c3nnc(-c4ccc(C)cc4)c4ccccc34)CC2)cc1 | -3.2%[15.4 µM] | 1.7% | -14.1 | 28.2µM* | i
CCCCC(=O)Nc1cccc(NC(=O)CC)c1 | -6.3% | 1.0% | -6.9 | -7.2% | i
O=C(NCCCN1CCCC1)[C@H](CSCc1ccccc1)N1Cc2ccccc2C1=O | 5.2%[15.4 µM] | 1.2% | -60.1* | 11.4% | i
CCOC(=O)c1c(-c2ccccc2)c[nH]c1C | -0.9% | / | -87.6* | 3.5% | i
CCN(CC(=O)Nc1ccc(OC)cc1)C(=O)c1oc2c(Cl)cccc2c1C | 2.7%[15.4 µM] | 0.0% | -99.8* | -17.9% | i
CCOC(=O)N1CCN(c2c(F)cc3[nH]c(=S)[nH]c3c2Br)CC1 | -25.0% | 5.1% | -64.6* | 23.1% | i
COc1c(OC(C)=O)ccc(/C=C/c2ccc3ccccc3n2)c1[N+](=O)[O-] | -24.5% | 1.5% | -32.6 | 25.1µM* | i
CCOc1ccc(NC(=O)CSc2ncc3c(n2)-c2ccc(Cl)cc2N(Cc2ccccc2)S3(=O)=O)cc1 | / | 11.2µM* | -4.2 | / | /
CN1CCOc2ccc(S(=O)(=O)N3CCN(S(=O)(=O)c4c(F)cccc4F)CC3)cc21 | / | 3.5% | / | / | /
CCOC(=O)CSc1nnc(CNc2ccc(Cl)cc2)n1Cc1ccccc1 | 4.2% | -3.0% | -8.9 | -1.1% | i
O=C(Nc1ccon1)c1ccc(S(=O)(=O)N2CCCCCC2)cc1 | -38.4% | 0.1% | -12.5 | -7.0% | -115.9%*
CO/N=C(\C(=O)N[C@@H]1C(=O)N2C(C(=O)O)=C(CSc3nc(=O)c(O)nn3C)CS[C@H]12)c1csc(N)n1 | / | / | -23.0 | / | /
Cc1cc(C)cc(NS(=O)(=O)c2ccc3c(c2)NC(=O)C(C)S3)c1 (stereo unspecified) | / | 2.2% | -9.5 | / | /
CCCCOC(=O)c1cccc(NC(=O)CC)c1 | -26.5% | 2.3% | -12.4 | -6.1% | -112.3%*
